# Experimental data: PubChem BioAssay (NCATS)
# Results filed as inconclusive are left out. Values without a mark were called inactive. Activity calls are given as the source filed them. Calls follow the shape of the dose curve; as a rule, active = well fitted inhibition curve with a large enough effect; inconclusive = small, poorly fitted or top-dose-only effect; inactive = flat fitted curve, though single readings scatter.
# Assays:
# [1] = system: HaCat; test: Cytotoxic Profiling of Annotated Libraries Using Quantitative High-Throughput Screening (AID 1296008); details: Five cell lines viability, CellTiter-Glo ATP luminescence, 48-72 h; max response: stronger effect = lower value; also: potency is read from the fitted curve at half-maximal effect; as to max response: % is scaled to controls: 0 for no effect and ±100 for the full control effect
# How it was run: (§1)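 Compounds were pin-transferred onto cells and incubated 48 or 72 hr at 37 degree Celsius, 95% humidity. CellTiter-Glo was added, plates sat 10 min at room temperature, then ATP-coupled luminescence was imaged as the viability read-out.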
# [2] = system: KB-3-1; test: as above; details: Five cell lines viability, CellTiter-Glo ATP luminescence, 48-72 h; max response: stronger effect = lower value
# How it was run: as §1
# [3] = system: NIH3T3; test: as above; details: Five cell lines viability, CellTiter-Glo ATP luminescence, 48-72 h; max response: stronger effect = lower value
# How it was run: as §1
# [4] = system: HACAT; test: qHTS assay to identify novel small-molecules to repurpose for Merkel cell carcinoma treatment (AID 1296009); details: MCC and control cell lines, CellTiter-Glo viability, 72 h; at 44.8 µM (top of the series) unless noted
# How it was run: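 Luminescence from CellTiter-Glo, read 10 min after addition at room temperature, reported viability following a 72 hr, 37 degree celsius treatment with NPC or MIPE compounds in titration; values normalized to plate controls.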
# Also: nearly all actives have a fitted effect of over 60% in size.
structure (smiles),measurement,setting,value
Cn1c(CO)c(-c2ccccc2)c2cc([N+](=O)[O-])ccc21,max response,[1],-23.7%
same,max response,[2],-20.1%
same,max response,[3],-3.34%
NC(=O)c1nc(Nc2ccccc2)sc1NC(=O)C1CCCCC1,max response,[1],-27.5%
same,outcome,[2],inactive
same,max response,[3],-18.8%
C=CCc1ccc(OC(C)Cc2ccc(OC)c(OC)c2)c(OC)c1 (stereo not given),outcome,[1],inactive
same,max response,[2],-25.6%
same,max response,[3],-6.99%
same,outcome,[4],inactive
O=C(Nc1ccc(C(F)(F)F)cn1)N1CCN(c2ncccc2C(F)(F)F)CC1,outcome,[1],inactive
same,max response,[2],-14.9%
same,max response,[3],-8.79%
same,outcome,[4],inactive
S=C(c1ccc(-c2ccc(Cl)c(Cl)c2)o1)N1CCCCC1,outcome,[1],inactive
same,max response,[2],6.89%
same,max response,[3],2.68%
same,outcome,[4],inactive
Cc1ccc(N2CCN(S(=O)(=O)N3CCCCC3)CC2)c(C)c1,outcome,[1],inactive
same,max response,[2],-2.41%
same,max response,[3],4.82%
same,outcome,[4],inactive
O=C(Nc1ncc([N+](=O)[O-])s1)c1ccccc1O,outcome,[1],inactive
same,Potency,[2],8.2 µM (active)
same,outcome,[3],inactive
same,outcome,[4],inactive
O=C(Nc1cnc(Cl)nc1)c1ccc(F)c(F)c1,outcome,[1],inactive
same,max response,[2],3.36%
same,max response,[3],1.41%
same,outcome,[4],inactive
NC(=O)C1=CC2C3C=CC2C(OC3=O)O1 (stereo not given),max response,[1],-28.3%
same,max response,[2],5.92%
same,max response,[3],3.24%
C=C(C)C(=O)O[C@H]1/C(C=O)=C\CC/C(CO)=C/[C@H]2OC(=O)C(=C)[C@@H]2[C@@H]1OC,outcome,[1],inactive
same,max response,[2],9.81%
same,outcome,[4],inactive
C/C=C(\C)C(=O)O[C@@H]1[C@@H](C)[C@]2(O)[C@@H]3C=C(C)C(=O)[C@H]3CC(CO)=C[C@H]2C2C(C)(C)[C@@]21OC(=O)C(C)CC (stereo not given in full),outcome,[1],inactive
same,max response,[2],0.342%
same,max response,[3],4.54%
same,outcome,[4],inactive [at 17.4 µM]
